# Measurements taken from PubChem BioAssay (NCI).
# This is part of a sample that, as a whole, favours compounds with a hit. Of some 79,000 tested, about 15% had one in any assay. Values without a mark were called inactive. The source made the active and inactive calls. No stated cut-off is given here; in the data, active means growth inhibition above about 70%; inactive means the rest.
# Assays:
# [1] = NCI Yeast Anticancer Drug Screen. Data for the rad52 strain (AID 147);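 further: 0% = growth of vehicle-treated control cultures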; conditions: S. cerevisiae rad52 mutant growth inhibition, stronger effect = higher value
# Outline: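 Read-out: growth inhibition versus vehicle-treated controls. Cells were a DNA repair-deficient yeast strain treated with compounds.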
# [2] = NCI Yeast Anticancer Drug Screen. Data for the wt1 strain (AID 149);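 further: 0% = growth of vehicle-treated wt1 cultures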; conditions: S. cerevisiae wt1 strain (SPY 50644) growth inhibition, stronger effect = higher value
# Outline: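 Growth inhibition read against vehicle controls after compound exposure of the wt1 yeast strain.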
# [3] = NCI Yeast Anticancer Drug Screen. Data for the rad50EPP+ strain (AID 151);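 further: 0% = growth of vehicle-treated control cultures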; conditions: S. cerevisiae rad50 mutant strain, stronger effect = higher value
# Outline: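 Growth inhibition read against vehicle controls in rad50EPP+ yeast, a strain altered in DNA damage repair, after compound exposure.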
# [4] = NCI Yeast Anticancer Drug Screen. Data for the mgt1 strain (AID 153); conditions: S. cerevisiae mgt1 mutant growth inhibition, stronger effect = higher value
# Outline: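 mgt1 yeast grown with test compound; read-out is growth inhibition versus vehicle-treated cultures.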
# [5] = NCI Yeast Anticancer Drug Screen. Data for the rad50 strain (AID 155);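 further: 0% = growth of vehicle-only cultures of the same strain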; conditions: S. cerevisiae rad50 strain growth inhibition, stronger effect = higher value
# Outline: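 Readout: growth inhibition relative to vehicle-treated cultures. Compound exposure was carried out in a genetically defined yeast strain deficient in DNA damage repair.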
# [6] = NCI Yeast Anticancer Drug Screen. Data for the mec2-1 strain (AID 157); conditions: S. cerevisiae mec2-1 strain, stronger effect = higher value
# Outline: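 Yeast mec2-1 mutant treated with compound. Readout: growth inhibition vs vehicle controls.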
# [7] = NCI Yeast Anticancer Drug Screen. Data for the rad14 strain (AID 159);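 further: 0% = growth of vehicle-treated control cultures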; conditions: S. cerevisiae rad14 strain growth inhibition, stronger effect = higher value
# Outline: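 Growth inhibition vs vehicle controls; genetically altered yeast strain (DNA damage repair defect) treated with test compounds.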
# [8] = NCI Yeast Anticancer Drug Screen. Data for the sgs1 mgt1 strain (AID 161);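 further: 0% = growth of cultures given vehicle only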; conditions: S. cerevisiae sgs1 mgt1 strain, stronger effect = higher value
# Outline: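 Genetically altered yeast, compound exposure, growth inhibition relative to vehicle.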
# [9] = NCI Yeast Anticancer Drug Screen. Data for the cln2 rad14 strain (AID 165);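 further: 0% = growth equal to vehicle treated cultures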; conditions: S. cerevisiae cln2 rad14 strain, stronger effect = higher value
# Outline: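 cln2 rad14 yeast strain; compound exposure; growth inhibition read vs vehicle controls.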
# [10] = NCI Yeast Anticancer Drug Screen. Data for the bub3 strain (AID 167); conditions: S. cerevisiae bub3 mutant strain, stronger effect = higher value
# Outline: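 Readout: yeast growth inhibition, expressed relative to vehicle-only wells. The test organism is a mutant strain from a panel with lesions in DNA repair or checkpoint genes.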
# [11] = NCI Yeast Anticancer Drug Screen. Data for the wt2 strain (AID 169);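 further: 0% = growth of vehicle-treated yeast cultures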; conditions: S. cerevisiae wt2 strain growth inhibition, stronger effect = higher value
# Outline: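 Read-out: growth inhibition versus vehicle-treated control cultures after compound exposure of the yeast strain.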
# [12] = NCI Yeast Anticancer Drug Screen. Data for the mlh1 strain (AID 171);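 further: 0% = growth of vehicle-treated control cultures of the same strain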; conditions: S. cerevisiae mlh1 strain growth inhibition, stronger effect = higher value
# Outline: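 Read-out: growth inhibition versus vehicle controls. Strain: engineered yeast with a defined DNA repair or cell cycle defect, compound-treated.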
# [13] = NCI Yeast Anticancer Drug Screen. Data for the sgs1 strain (AID 173);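 further: 0% = growth of vehicle-only control cultures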; conditions: S. cerevisiae sgs1 mutant, stronger effect = higher value
# Outline: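 Read-out: yeast growth inhibition relative to vehicle controls, following compound exposure of a strain with a defined DNA repair/cell cycle alteration.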
# [14] = NCI Yeast Anticancer Drug Screen. Data for the mlh1 rad18 strain (AID 175); conditions: S. cerevisiae mlh1 rad18 strain growth inhibition, stronger effect = higher value
# Outline: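 Yeast w/ defined DNA-repair lesions; compound exposure; growth vs vehicle controls → % inhibition.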
# [15] = NCI Yeast Anticancer Drug Screen. Data for the rad18 strain (AID 177); conditions: S. cerevisiae rad18 mutant growth inhibition, stronger effect = higher value
# Outline: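 Readout: growth inhibition vs vehicle controls. Cells: genetically altered yeast strain, DNA repair defect.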
# [16] = at 5.0 µM (retest, dose inferred, filed as 0.5)
# [17] = at 50.0 µM (retest, dose inferred, filed as 5.0)
compound,measurement,setting,value
O=c1c2ccccc2nc(-c2cccc([N+](=O)[O-])c2)n1O,growth inhibition,[1]; at 1.2 µM,17%
same,growth inhibition,[1]; at 3.7 µM,45%
same,growth inhibition,[1]; at 11.0 µM,83% (active)
same,growth inhibition,[1]; at 33.0 µM,91% (active)
same,growth inhibition,[1]; at 100.0 µM,91% (active)
same,growth inhibition,[2]; at 1.2 µM,12%
same,growth inhibition,[2]; at 3.7 µM,21%
same,growth inhibition,[2]; at 11.0 µM,60%
same,growth inhibition,[2]; at 33.0 µM,84% (active)
same,growth inhibition,[2]; at 100.0 µM,90% (active)
same,growth inhibition,[3]; at 1.2 µM,-9%
same,growth inhibition,[3]; at 3.7 µM,-5%
same,growth inhibition,[3]; at 11.0 µM,13%
same,growth inhibition,[3]; at 33.0 µM,35%
same,growth inhibition,[3]; at 100.0 µM,65%
same,growth inhibition,[4]; at 1.2 µM,13%
same,growth inhibition,[4]; at 3.7 µM,21%
same,growth inhibition,[4]; at 11.0 µM,52%
same,growth inhibition,[4]; at 33.0 µM,85% (active)
same,growth inhibition,[4]; at 100.0 µM,90% (active)
same,growth inhibition,[5]; at 1.2 µM,14%
same,growth inhibition,[5]; at 3.7 µM,31%
same,growth inhibition,[5]; [16],12%
same,growth inhibition,[5]; at 11.0 µM,76% (active)
same,growth inhibition,[5]; at 33.0 µM,89% (active)
same,growth inhibition,[5]; [17],97% (active)
same,growth inhibition,[5]; at 50.0 µM,97.8% (active)
same,growth inhibition,[5]; at 100.0 µM,91% (active)
same,growth inhibition,[6]; at 1.2 µM,14%
same,growth inhibition,[6]; at 3.7 µM,19%
same,growth inhibition,[6]; [16],7%
same,growth inhibition,[6]; at 11.0 µM,37%
same,growth inhibition,[6]; at 33.0 µM,58%
same,growth inhibition,[6]; [17],95% (active)
same,growth inhibition,[6]; at 50.0 µM,97.7% (active)
same,growth inhibition,[6]; at 100.0 µM,68%
same,growth inhibition,[7]; at 1.2 µM,36%
same,growth inhibition,[7]; at 3.7 µM,73% (active)
same,growth inhibition,[7]; at 11.0 µM,93% (active)
same,growth inhibition,[7]; at 33.0 µM,97% (active)
same,growth inhibition,[7]; at 100.0 µM,97% (active)
same,growth inhibition,[8]; [16],26%
same,growth inhibition,[8]; [17],97% (active)
same,growth inhibition,[8]; at 50.0 µM,98% (active)
same,growth inhibition,[9]; [16],-20%
same,growth inhibition,[9]; [17],76% (active)
same,growth inhibition,[9]; at 50.0 µM,87.2% (active)
same,growth inhibition,[10]; at 1.2 µM,-4%
same,growth inhibition,[10]; at 3.7 µM,5%
same,growth inhibition,[10]; [16],71% (active)
same,growth inhibition,[10]; at 11.0 µM,43%
same,growth inhibition,[10]; at 33.0 µM,59%
same,growth inhibition,[10]; [17],96% (active)
same,growth inhibition,[10]; at 50.0 µM,84.8% (active)
same,growth inhibition,[10]; at 100.0 µM,70% (active)
same,growth inhibition,[11]; at 1.2 µM,25%
same,growth inhibition,[11]; at 3.7 µM,49%
same,growth inhibition,[11]; at 11.0 µM,87% (active)
same,growth inhibition,[11]; at 33.0 µM,94% (active)
same,growth inhibition,[11]; at 100.0 µM,95% (active)
same,growth inhibition,[12]; at 1.2 µM,16%
same,growth inhibition,[12]; at 3.7 µM,29%
same,growth inhibition,[12]; at 11.0 µM,71% (active)
same,growth inhibition,[12]; at 33.0 µM,78% (active)
same,growth inhibition,[12]; at 100.0 µM,90% (active)
same,growth inhibition,[13]; at 1.2 µM,37%
same,growth inhibition,[13]; at 3.7 µM,72% (active)
same,growth inhibition,[13]; at 11.0 µM,91% (active)
same,growth inhibition,[13]; at 33.0 µM,94% (active)
same,growth inhibition,[13]; at 100.0 µM,95% (active)
same,growth inhibition,[14]; [16],21%
same,growth inhibition,[14]; [17],98% (active)
same,growth inhibition,[14]; at 50.0 µM,98.1% (active)
same,growth inhibition,[15]; at 1.2 µM,37%
same,growth inhibition,[15]; at 3.7 µM,64%
same,growth inhibition,[15]; at 11.0 µM,88% (active)
same,growth inhibition,[15]; at 33.0 µM,92% (active)
same,growth inhibition,[15]; at 100.0 µM,92% (active)
